Measured values published in paper PMC4552634, “A New Set of Chemical Starting Points with Plasmodium falciparum Transmission-Blocking Potential for Antimalarial Drug Discovery” (PLoS ONE, 2015).
About 3,200 (25%) of roughly 13,000 compounds showed an effect of 50% or more. Some of the results follow.

Test system: P. falciparum stage V gametocytes
Parameters: BacTiter-Glo ATP luminescence viability of purified stage V gametocytes in 384-well plates, per cent inhibition versus DMSO
Conditions: 48 h, 5 µM; inhibitor

First: NC(=O)c1cccc(Nc2nccc(Nc3ccc4[nH]c(-c5ccccc5)cc4c3)n2)c1 [TCMDC-138678]
Second: O=C(Cc1cccc(Cl)c1)Nc1cccc(-c2c[nH]c3nc(Nc4cccc(OCc5ccccc5)c4)ncc23)c1 [TCMDC-134680]
The “% Inhibition” value of the first is lower: -94.87% for the first, -43.48% for the second.

First: COc1ccc(S(=O)(=O)NC2CCN(c3cc(C)nc(Nc4cccc(C#N)c4)n3)CC2)cc1 [TCMDC-134215]
Second: COc1ccc(CNC2CCN(C)CC2)cc1-c1ccc(S(=O)(=O)NCc2ccccc2)cc1 [TCMDC-132244]
The “% Inhibition” value of the first is lower: 11.7% for the first, 110.3% for the second.

Going from `Cc1ccc(NC(=O)c2cnc(N3CCN(c4ccncc4)CC3)c(Cl)c2)cc1` [TCMDC-134603] to `Cc1ccc(NC(=O)c2ccc(CN3CCCN(Cc4cccc(C#N)c4)CC3)cc2)cc1F` [TCMDC-136394], the “% Inhibition” value falls from 7.543% to -18.71%.

Compared with `CNC(=O)c1[nH]c(-c2ccccc2)nc1NC(C)=O` [TCMDC-131315], `CCCCC1=CC2C(=O)C(C(=O)OC)=CN=C2C=C1OCc1ccccc1` (centres unmarked) [TCMDC-137492] is higher in “% Inhibition” value: -0.1444% for the first, 62.56% for the second.

First: CC(C)(CNC(=O)[C@@H]1CCCN(Cc2ccc(Cl)cc2)C1)c1nc(-c2ccc(Cl)c(O)c2)c(-c2ccncc2)[nH]1 [TCMDC-141139]
Second: COCCN1CCC(C(=O)NCC(C)(C)c2nc(-c3ccc(Br)c(O)c3)c(-c3ccncc3)[nH]2)CC1 [TCMDC-140792]
The “% Inhibition” value of the first is lower: 5.708% for the first, 8.912% for the second.

Compared with `Nc1ncc(-c2ccccc2)cc1/C=C/c1cccnc1` [TCMDC-135534], `Nc1ncc(-c2ccccc2)cc1-c1cccc2ncccc12` [TCMDC-133415] is lower in “% Inhibition” value: 59.51% for the first, 19.97% for the second.

First: Nc1nccc(-c2ccc3c(/C=C/c4ccccc4)cnc(N)c3c2)n1 [TCMDC-136382]
Second: Cc1ccc(NC(=O)c2cn(-c3ccccc3)nc2-c2ccc(F)cc2)cc1[N+](=O)[O-] [TCMDC-125590]
The “% Inhibition” value of the first is lower: -22.89% for the first, -12.22% for the second.

Compared with `COc1cc(NC(=O)N2CCOC(CCN3CCC4(CCc5ccccc54)CC3)(c3ccc(Cl)c(Cl)c3)C2)cc(OC)c1OC` (centres unmarked) [TCMDC-135346], `CN1CCN(CCCN(Cc2csc(-c3ccc(CNCc4ccccc4)cc3)n2)C(=O)Nc2cc(Cl)cc(Cl)c2)CC1` [TCMDC-141795] is higher in “% Inhibition” value: -4.106% for the first, 32.67% for the second.

Going from `CN(Cc1cccc(O)c1)C1CCN(c2cc(NC(=O)c3cccc(F)c3)ccn2)CC1` [TCMDC-134962] to `CC(=O)Nc1ccc(CN2CCC(N(C)c3cc(NC(=O)c4ccc(F)cc4)ccn3)CC2)cc1` [TCMDC-134983], the “% Inhibition” value rises from -30.72% to -11.33%.

Compared with `CCCc1cc(Cc2cnc(N)nc2N)cc(CCC)c1O` [TCMDC-137695], `COc1ccc2ncc(F)c(CCN3C4CCC3CC(NCc3ccc5c(c3)OCCO5)C4)c2n1` (centres unmarked) [TCMDC-135638] is higher in “% Inhibition” value: -57.47% for the first, 37.56% for the second.

Going from `CCOc1ccccc1C1C(C(=O)C(C)(C)C)N2c3ccc(Br)cc3C=CC2C12C(=O)c1ccccc1C2=O` (centres unmarked) [TCMDC-125079] to `C[C@@H](COc1ccccc1)NCC(O)c1ccc([N+](=O)[O-])c(OCc2ccccc2)c1` (some centres unmarked) [TCMDC-132032], the “% Inhibition” value falls from 103.1% to 7.287%.

Compared with `COc1ccc(CNC2CCN(C)CC2)cc1-c1cccc(S(=O)(=O)NCc2ccccc2)c1` [TCMDC-132267], `CN1CCN(CCCN(Cc2csc(-c3ccc(CNCc4ccccc4)cc3)n2)S(=O)(=O)c2ccccc2)CC1` [TCMDC-141600] is lower in “% Inhibition” value: 106.3% for the first, 63.87% for the second.

Going from `Clc1ccc(CNc2nc(NCCc3cnc[nH]3)nc(Nc3ccc4c(c3)OCO4)n2)cc1` [TCMDC-139740] to `O=C(NCCCNc1ccnc2cc(Cl)ccc12)c1ccccc1F` [TCMDC-125231], the “% Inhibition” value rises from 19.01% to 46.84%.

First: O=C(COc1ccccc1Cl)N1CCc2cc3nccc(N4CCN5CCC[C@H]5C4)c3cc21 [TCMDC-140049]
Second: N#Cc1ccccc1C1CCN(C2CCC(Nc3cc(-c4cccnc4)ccn3)CC2)CC1 (centres unmarked) [TCMDC-134834]
The “% Inhibition” value of the first is higher: 15.14% for the first, -2.713% for the second.

Going from `Oc1ccc(Cl)cc1CN1CCCC(COC(c2ccc(F)cc2)c2ccc(F)cc2)C1` (centres unmarked) [TCMDC-136034] to `O=C(Nc1cccc(-c2ccc(CN3CCC(O)CC3)cc2)c1)c1ccc(Cl)cc1` [TCMDC-132633], the “% Inhibition” value falls from 8.672% to -6.492%.

First: O=C(NCCN1CCC(NC(=O)c2ccc(-c3ccccn3)s2)CC1)c1cccc(C(F)(F)F)c1 [TCMDC-141952]
Second: Cc1ccccc1NC(=O)NC1CCN(CCCCCNC(=O)/C=C/c2ccc(Cl)c(Cl)c2)CC1 [TCMDC-135701]
The “% Inhibition” value of the first is higher: 4.93% for the first, -65.25% for the second.

Going from `N#Cc1ccc2c(c1)CN(CCC1CCC(NC(=O)c3cc4ccccc4cc3N)CC1)CC2` (centres unmarked) [TCMDC-139164] to `CC(C)c1ccc2[nH]c(C(=O)NC3CCC(N4CCCc5ccc(C#N)cc5C4)CC3)cc2c1` (centres unmarked) [TCMDC-133503], the “% Inhibition” value falls from 18.76% to -23.75%.

Going from `O=C(c1ccc(Cl)cc1Cl)N1CCCC(C(F)(F)F)C1` (centres unmarked) [TCMDC-123721] to `Oc1c(CN2CCCC(C(F)(F)F)C2)cc(Cl)c2ccccc12` (centres unmarked) [TCMDC-124857], the “% Inhibition” value rises from 22.72% to 96.48%.

Compared with `CC1CCCN(Cc2cc(Cl)cc(Cl)c2O)C1` (centres unmarked) [TCMDC-125392], `O=C(/C=C/c1ccc(Cl)c(Cl)c1)NCCCCCN1CCC(NC(=S)Nc2cccc(Cl)c2)CC1` [TCMDC-135899] is lower in “% Inhibition” value: 14.71% for the first, -1.091% for the second.

Compared with `Cc1cnc(CN(Cc2ccc(-c3ccc(CNCCc4ccc(S(C)(=O)=O)cc4)cn3)cc2)C(=O)c2nn(-c3ccccc3)nc2C)cn1` [TCMDC-141522], `Cc1nn(-c2ccccc2)nc1C(=O)N(Cc1ccc(-c2ccc(CNCCc3ccc(S(C)(=O)=O)cc3)cn2)cc1)C1CC1` [TCMDC-141523] is higher in “% Inhibition” value: -18.48% for the first, 39.99% for the second.

Compared with `Cc1cc(C(=O)N(Cc2ccc(-c3ccc(CNCCc4ccc(S(C)(=O)=O)cc4)cn3)cc2)C(C)CN(C)C)ccc1[N+](=O)[O-]` (centres unmarked) [TCMDC-141521], `Cc1cnc(CN(Cc2ccc(-c3ccc(CNCCc4ccc(S(C)(=O)=O)cc4)cn3)cc2)C(=O)c2ccc([N+](=O)[O-])c(C)c2)cn1` [TCMDC-141520] is higher in “% Inhibition” value: 51.26% for the first, 64.44% for the second.

Going from `C=CC[C@H](C[C@H](O)[C@H](Cc1ccccc1)NC(=O)c1nn(-c2ccccc2)nc1C)C(=O)NC1CCCCC1` [TCMDC-141422] to `NC1=NC(c2ccccc2)(c2ccccc2)C(=O)N1CC1CCC1` [TCMDC-136775], the “% Inhibition” value rises from -47.48% to 2.608%.

First: Cc1ccc(Nc2nccc(NCC(O)c3cccc(F)c3)n2)cc1 (centres unmarked) [TCMDC-136572]
Second: Cc1cc(C(F)(F)F)nn1-c1ccc(NC(=O)c2ccco2)cc1 [TCMDC-124896]
The “% Inhibition” value of the first is lower: -5.913% for the first, 9.865% for the second.

Compared with `Cc1ccc(S(=O)(=O)N(CCCN2CCN(C)CC2)Cc2csc(-c3ccc(CNCc4ccccc4)cc3)n2)cc1` [TCMDC-141602], `CN1CCN(CCCN(Cc2csc(-c3ccc(CNCc4ccccc4)cc3)n2)S(=O)(=O)c2ccc(F)cc2)CC1` [TCMDC-141601] is higher in “% Inhibition” value: 64.23% for the first, 76.11% for the second.

Compared with `CN1CCN(CCCN(Cc2csc(-c3ccc(CNCc4ccccc4)cc3)n2)S(=O)(=O)c2cccc3cccnc23)CC1` [TCMDC-141598], `CN1CCN(CCCN(Cc2csc(-c3ccc(CNCc4ccccc4)cc3)n2)S(=O)(=O)c2ccccc2Cl)CC1` [TCMDC-141603] is higher in “% Inhibition” value: 96.08% for the first, 99.67% for the second.

First: COc1ccc(S(=O)(=O)N(CCCN2CCN(C)CC2)Cc2csc(-c3ccc(CNCc4ccccc4)cc3)n2)cc1 [TCMDC-141599]
Second: CCc1ccc(NC(=O)N(CCCN2CCN(C)CC2)Cc2csc(-c3ccc(CNCc4ccccc4)cc3)n2)cc1 [TCMDC-141641]
The “% Inhibition” value of the first is higher: 65.47% for the first, 9.107% for the second.

First: O=C(NNC(=O)c1ccc(CCN2CCC(c3nc(COCC(F)(F)F)c(-c4ccc(F)cc4)o3)CC2)cc1)Nc1ccc(Oc2ccccc2)cc1 [TCMDC-131906]
Second: CN1CCN(CCCN(Cc2csc(-c3ccc(CNCc4ccccc4)cc3)n2)C(=O)Nc2ccc3ccccc3c2)CC1 [TCMDC-141642]
The “% Inhibition” value of the first is lower: -12.54% for the first, 43.35% for the second.

Going from `CN1CCN(CCCN(Cc2csc(-c3ccc(CNCc4ccccc4)cc3)n2)C(=O)c2cc(F)cc(F)c2)CC1` [TCMDC-141812] to `COc1cc(Br)ccc1N1CCN(CCCCNC(=O)c2ccc(NC(=O)c3ccc(Cl)cc3)cc2)CC1` [TCMDC-138257], the “% Inhibition” value falls from 50.04% to 6.971%.

First: Cc1ccccc1C1CCN(C2CCC(NC(=O)/C=C/c3ccc4c(c3)OC(F)(F)O4)CC2)CC1 (centres unmarked) [TCMDC-133520]
Second: Cc1ccccc1NC(=S)NC1CCN(CCCCCNC(=O)/C=C/c2ccc(Cl)c(Cl)c2)CC1 [TCMDC-135897]
The “% Inhibition” value of the first is lower: -82.53% for the first, 97.66% for the second.

Going from `O=C(/C=C/c1ccc(Cl)c(Cl)c1)NCCCCCN1CCC(NC(=O)Nc2cccc(Cl)c2Cl)CC1` [TCMDC-135725] to `O=C(/C=C/c1ccc(Cl)c(Cl)c1)NCCCCCN1CCC(NC(=O)Nc2cccc(Cl)c2)CC1` [TCMDC-135711], the “% Inhibition” value rises from -48.39% to 59.36%.

Going from `Cc1ccc(NC(=S)NC2CCN(CCCCCNC(=O)/C=C/c3ccc(Cl)c(Cl)c3)CC2)cc1Cl` [TCMDC-135901] to `O=C(/C=C/c1ccc(Cl)c(Cl)c1)NCCCCCN1CCC(NC(=S)Nc2ccc(Cl)c(Cl)c2)CC1` [TCMDC-135903], the “% Inhibition” value falls from 122.2% to -7.54%.

First: CSc1ccccc1NC(=S)NC1CCN(CCCCCNC(=O)/C=C/c2ccc(Cl)c(Cl)c2)CC1 [TCMDC-139391]
Second: Cc1cccc(NC(=S)NC2CCN(CCCCCNC(=O)/C=C/c3ccc(Cl)c(Cl)c3)CC2)c1 [TCMDC-139390]
The “% Inhibition” value of the first is higher: 14.69% for the first, -46.46% for the second.

`O=C(/C=C/c1ccc(Cl)c(Cl)c1)NCCCCCN1CCC(NC(=O)Nc2cc(Cl)cc(Cl)c2)CC1` [TCMDC-135727] was tested, and the “% Inhibition” value was -63.17%.
